Screens from PubChem BioAssay.
The list is not random: actives were taken first. Their share in the collection is about 22%.
CYP2C9 act – human CYP2C9 activators, primary screen, biochemical, luminescence | Cytochrome P450 2C9 (Homo sapiens), P11712 | recombinant CYP2C9, luciferin-H conversion; active compounds read high; factor 1 = untreated enzyme, 0 = blocked | activation factor at 5 µM | hit rate 1.4% among 96,000;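 active = activation factor of 2 or more for CYP2C9 at a 5 µM dose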;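 also: 0 = sulfaphenazole-blocked wells and 1 = vehicle-only wells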
Target sequence (P11712 whole entry, looked up): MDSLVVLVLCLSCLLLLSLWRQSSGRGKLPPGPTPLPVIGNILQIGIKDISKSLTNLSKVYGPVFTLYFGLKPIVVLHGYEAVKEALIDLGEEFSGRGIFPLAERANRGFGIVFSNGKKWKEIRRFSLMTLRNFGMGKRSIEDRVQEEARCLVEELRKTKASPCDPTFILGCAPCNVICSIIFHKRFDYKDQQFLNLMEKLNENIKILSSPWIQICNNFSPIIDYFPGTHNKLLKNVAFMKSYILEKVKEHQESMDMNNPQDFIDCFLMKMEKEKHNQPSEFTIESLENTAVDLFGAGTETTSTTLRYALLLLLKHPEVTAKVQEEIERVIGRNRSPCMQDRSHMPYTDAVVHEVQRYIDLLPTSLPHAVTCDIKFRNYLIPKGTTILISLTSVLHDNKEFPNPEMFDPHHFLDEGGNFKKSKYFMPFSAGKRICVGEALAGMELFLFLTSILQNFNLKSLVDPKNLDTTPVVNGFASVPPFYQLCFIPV
CYP2C9 inh – blockers of cytochrome P450 2C9 activity – biochemical, luminescence, ADME assay, primary screen | inhibition, % at 5 µM | hit rate 20% among 96,000 | CYP2C9 Supersomes, luciferin-H conversion | AID 777, 2007 | P11712;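 active = blocking of liver enzyme CYP2C9 beyond about 50% at 5 µM, limit read from the data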
F-actin modifier – modifiers of F-actin cytoskeleton organization, primary screen, imaging, HUVEC, phalloidin staining, high-content imaging. inhibition, % at 2 µM. hit rate 0.18% among 91,000. AID 836, 2007. HUVEC TNFa F-actin phalloidin imaging;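 active = inhibition above the batch mean plus 3 SD and confirmed as a hit by visual image inspection, cut at about 30% in these data, passing the limit was not always enough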
CYP2C19 activ – human CYP2C19 activators, primary screen, biochemical, luminescence. Cytochrome P450 2C19 (Homo sapiens), P33261. 96,000 tested, under 10 active. activation factor at 5 µM. recombinant CYP2C19, luciferin-H EGE luminescence; active compounds read high; 0 = fully inhibited enzyme, 1 = untreated enzyme. AID 1025, 2008;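 active = activation factor of at least 2 at 5 µM in the primary screen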;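 also: 0 = wells with 2.5 mM tranylcypromine and 1 = vehicle-only wells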
CYP2C19 inhib – blockers of cytochrome P450 2C19 activity – biochemical, luminescence, ADME assay, primary screen; inhibition, % at 5 µM; P33261; hit rate 21% among 96,000; CYP2C19 Supersomes, luciferin-H EGE luminescence, 30 min; AID 778, 2007;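 active = CYP2C19 inhibition above a set limit at 5 µM in the primary screen, cut at about 50% in these data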;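 also: plate controls were negative control wells for no effect and 2.5 mM tranylcypromine positive control for full effect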
E-sel TNF inh – E-selectin induction blockers in HUVEC – imaging, immunofluorescence, high content, primary screen. HUVEC TNFa-induced E-selectin immunofluorescence. inhibition, % at 2 µM. hit rate 0.71% among 120,000. AID 1246, 2008;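 active = inhibition above the batch mean plus 3 SD, and confirmed as a hit on visual image review, cut at about 43% in these data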;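 also: 0% = TNF-stimulated DMSO wells and 100% = unstimulated control wells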
* = called active by the depositor; . = no result shown.

SMILES | CYP2C9 act | CYP2C9 inh | F-actin modifier | CYP2C19 activ | CYP2C19 inhib | E-sel TNF inh
Nc1nc(SCC(=O)NCc2ccccc2)n[nH]1 | 1.1 | -11.6 | 10.5 | 1.1 | -5.3 | -1.6
O=C(CNS(=O)(=O)c1ccc2ccccc2c1)OCc1csc(-c2ccccc2)n1 | . | . | . | . | . | -1.3
CCCCN(Cc1cc2cc(OC)ccc2[nH]c1=O)C(=O)COc1ccccc1 | . | . | 5.2 | . | . | -26.1
Cc1c(NS(=O)(=O)c2cccc(C(=O)NCc3ccc(Cl)cc3)c2)c(=O)n(-c2ccccc2)n1C | 0.7 | 32.8 | -14.1 | 0.5 | 50.7* | 7.0
O=C(O)C1CC=CCC1C(=O)Nc1ccc(S(=O)(=O)N2CCCc3ccccc32)cc1 (stereo not given) | 0.4 | 63.0* | . | 1.1 | -8.3 | -53.2
O=c1cc(/C=C/c2ccccc2)oc2ccccc12 | 0.2 | 78.6* | 8.0 | 0.4 | 61.6* | -8.7
Cc1ccnc(NS(=O)(=O)c2cccc3nsnc23)c1 | 0.9 | 11.3 | -19.7 | 0.9 | 7.4 | -22.6
CC1(C)CC(=O)C2=C(C1)N(Cc1ccco1)C(=O)C2(NC(=O)c1ccc(Cl)cc1Cl)C(F)(F)F (stereo not given) | 0.9 | 7.1 | -20.2 | 0.2 | 82.9* | -4.8
Cc1ccc(-c2csc(N(C)C(=O)c3c(C)nn(-c4ccccc4)c3Cl)n2)cc1 | 0.3 | 73.8* | . | 0.6 | 44.4 | .
COc1cccc(N=Cc2c[nH][nH]c2=O)c1 | 0.8 | 22.9 | 8.0 | 0.9 | 8.0 | -22.3
COc1c(/C=N/Nc2ccc([N+](=O)[O-])cc2[N+](=O)[O-])c(C)nn1-c1ccccc1 | 1 | 4.1 | -6.8 | 1 | -1.8 | 16.4
N#Cc1cc2[nH]c3ccccc3c2[n+](-c2ccc([N+](=O)[O-])cc2)c1N | . | . | . | . | . | -7.3
Cc1ccc(NC(=O)CNC(=O)c2cccs2)cc1S(=O)(=O)Nc1ccc(Cl)cc1 | . | . | . | . | . | 24.3
O=C(Cc1nc(-c2ccc(Br)s2)cs1)NCCN1CCOCC1 | 0.7 | 33.7 | -12.7 | 0.2 | 76.6* | .
CS(=O)(=O)c1ccc2nc(NC(=O)CN3CCN(Cc4ccccc4)CC3)sc2c1 | 0.7 | 29.9 | -6.5 | 0.3 | 65.3* | 0.2
COCCCNC(=O)c1cc2c(=O)n3cccc(C)c3nc2n(C(C)C)c1=N | 1.1 | -9.1 | 23.3 | 1.1 | -12.6 | 1.2
CS(=O)(=O)N(CC(=O)Nc1cccc(F)c1)Cc1ccccc1 | 0.2 | 81.6* | 0.4 | 0.1 | 90.9* | -43.4
Cc1cc(C)c(Cc2c(C)nc3c(C(=O)NCc4ccco4)cnn3c2C)c(C)c1 | 0.2 | 78.5* | -12.3 | 0.9 | 7.6 | -26.1
CCc1cccc(CC)c1NC(=O)COC(=O)Cc1ccsc1 | . | . | . | . | . | -38.0
O=C(C[n+]1ccccc1)Nc1nc2ccccc2s1 | . | . | . | . | . | -1.4
CS(=O)(=O)N1CCN(c2ccccc2NC(=O)c2ccc3ccccc3c2)CC1 | . | . | 4.7 | . | . | 3.9
CSc1ccc(-c2nc3cnccn3c2Nc2ccc3c(c2)OCO3)cc1 | 0.1 | 87.6* | -0.6 | 0 | 95.9* | -57.0
O=C1c2ccccc2C(=O)c2c(NCc3cccnc3)cccc21 | 0.2 | 79.4* | -6.8 | 0 | 98.6* | -8.6
Cn1c(CSCc2ccc(F)cc2)nnc1SCC(=O)N1CCN(c2ccccc2)CC1 | 0.9 | 5.3 | -20.7 | 1 | -1.7 | -18.4
CCn1cc(C2=NOC(C(=O)Nc3ccccc3C(=O)OC)C2)c(C)n1 (stereo not given) | 2.5* | -147.7 | -8.0 | 0.8 | 24.4 | .
SMILES | CYP2C9 act | CYP2C9 inh | F-actin modifier | CYP2C19 activ | CYP2C19 inhib | E-sel TNF inh
CC(NC(=O)C(Cc1ccccc1)N1C(=O)C2C3CCC(C3)C2C1=O)c1ccccc1 (stereo not given) | 1 | 4.7 | 22.2 | 0.6 | 43.1 | 10.2
O=[N+]([O-])c1ccc(-n2nnnc2CN2CCCCC2)cc1 | . | . | . | . | . | 14.8
CCOc1ccc(C(=O)NC(Cc2ccccc2)C(=O)OC)cc1 (stereo not given) | 0.8 | 22.9 | 3.1 | 0.7 | 30.3 | 7.4
CC(=O)c1cccc(N(CC(=O)NCC2CCCO2)C(=O)CCC(=O)Nc2cc(C)on2)c1 (stereo not given) | 1.1 | -10.0 | -22.2 | 0.9 | 8.4 | .
Cc1ccc(NC(=O)Cn2cc3c(n2)CCC(C)C3)cc1 (stereo not given) | 0.8 | 20.1 | . | 0.8 | 16.5 | -19.1
O=C(CCc1ccccc1)Nc1c(F)c(F)c(F)c(F)c1F | 0.8 | 17.9 | -16.9 | 0.7 | 26.1 | .
COc1cc(Cl)c(S(=O)(=O)N2CCOCC2)cc1Cl | 2.7* | -169.6 | 1.1 | 0.7 | 29.1 | -9.7
CC(=O)c1ccc(NC(=S)NCC(c2ccco2)N2CCCC2)cc1 (stereo not given) | . | . | . | . | . | -30.4
COc1cc(NS(=O)(=O)c2ccc(NC(=O)COc3ccc(C)cc3)cc2)nc(OC)n1 | 0.2 | 81.6* | -14.7 | 0.7 | 25.2 | .
COc1cccc(C=Nc2ccccc2C(=O)Nc2nccs2)c1OC | 0.8 | 20.1 | 5.7 | 0.9 | 14.3 | 36.1
CC1CCc2c(sc(NC(=O)CSc3ncnc4c3cnn4-c3ccccc3Cl)c2C#N)C1 (stereo not given) | 0.3 | 71.8* | -11.8 | 0.7 | 26.6 | -0.3
CCC(C)NC(=O)CS(=O)(=O)Cc1nc(-c2cccc(OC)c2)oc1C (stereo not given) | 0.9 | 14.6 | 18.9 | 1.2 | -15.7 | .
COc1ccccc1NC(=O)CSc1nnc(Cc2ccccc2)o1 | 0.9 | 14.0 | -20.1 | 0.9 | 10.9 | 12.6
COc1ccc(CCNC(=O)C2CCN(S(=O)(=O)c3cccc4nsnc34)CC2)cc1OC | 0.9 | 11.4 | -26.6 | 1 | 2.4 | .
C=CCn1c2ccccc2c2nnc(SCC(=O)Nc3cc(C)on3)nc21 | 0.4 | 55.2* | . | 0.7 | 28.3 | 1.1
Cc1cc(C)cc(OCC(=O)NC2=NCCS2)c1 | 2.3* | -129.9 | 4.0 | 0.7 | 28.1 | -1.0
NC(=O)Cn1c(=O)n(CCc2ccccc2)c(=O)c2c3c(sc21)CCCC3 | 1 | 1.0 | -5.9 | 0.8 | 19.9 | .
CC1CCCC(NC(=O)CCn2c(=O)oc3ccccc32)C1C (stereo not given) | 2* | -100.9 | -25.0 | 0.6 | 43.0 | 15.8
CCOC(=O)CSc1nc2ccccc2c(=O)n1CC1CCCC1 | . | . | 17.0 | . | . | 6.2
COc1ccc(C(=O)O/N=C(/C)c2cccs2)cc1 | 0.1 | 91.4* | -8.4 | 0.5 | 47.7 | 8.8
O=C(COc1ccc2ccccc2c1Br)NNC(=O)Nc1ccccc1 | 1.4 | -44.6 | -28.7 | 0.7 | 28.5 | -4.5
N#Cc1cc2c([nH]c1=S)CCCCCC2 | 1 | -1.8 | 17.9 | 1.1 | -10.7 | 26.8
CN(CC(=O)Nc1ccc(Cl)cc1)c1ccc(S(=O)(=O)N2CCCCC2)cc1[N+](=O)[O-] | . | . | . | . | . | 62.3*
CCOC(=O)CN1C(=O)C(Sc2nnc(-c3ccccc3OC)s2)CCc2ccccc21 (stereo not given) | . | . | -6.4 | . | . | -8.3
COc1ccccc1NC(=O)CC1C(=O)Nc2c1c(=O)n(C)c(=O)n2C (stereo not given) | 0.4 | 57.9* | -13.8 | 0.9 | 10.2 | 2.2
Cc1sc2nnn(CC(=O)N3CCN(C(=O)c4ccco4)CC3)c(=O)c2c1C | . | . | 30.3 | . | . | 2.1
CCOc1ccc(NS(=O)(=O)CC23CCC(CC2=O)C3(C)C)cc1 (stereo not given) | 1.2 | -20.0 | -2.2 | 0.8 | 15.9 | 9.1
COc1ccccc1OCCN1CSC(=S)N(C)C1 | . | . | . | . | . | 20.7
CCCn1c(=O)c2ccccc2n2c(SCc3nnc(-c4ccccc4Br)o3)nnc12 | 0.4 | 58.4* | 1.6 | 0.3 | 70.2* | -61.1
